# KB-V1 MDR tox: qHTS assay for MDR1-selective chemotherapeutics: Primary screen using the drug-selected MDR subline cells KB-V1. KB-V1 MDR cells viability, CellTiter-Glo, 72 h. AID 1347076, 2019. Potency, µM (doses to about 46.1 µM), hits mostly cytotoxic. 400,000 compounds, 3.4% hits; further: nearly all actives have a fitted effect of over 60% in size
#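 KB-V1, DMEM (no phenol red) + 10% FBS; cpd pin-transferred, titration series; 72 h, 37 degrees C; CellTiter-Glo, luminescence. Data normalized, curve-fit.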
# HT1080 IDH1KD tx: qHTS for induction of synthetic lethality in tumor cells producing 2HG: qHTS for the HT-1080-IDH1KD cell line | 360,000 compounds, 2% hits | Potency, µM (highest dose often 46.1 µM), actives largely listed as cytotoxic | HT-1080 IDH1 knockdown viability, ATP luminescence, 48 h
#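 Knockdown cells (IDH1KD HT-1080) received compounds 2 h after plating at 750 cells/well and were kept 48 h at 37 °C in 5% FBS RPMI. A CellTiter-Glo luminescence read gave % activity for curve fitting.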
# SW480 rereplic: A quantitative high throughput screen for small molecules that induce DNA re-replication in SW480 colon adenocarcinoma cells; SW480 DNA re-replication, Hoechst DNA content imaging, 48 h; Potency, µM (highest dose often 46.1 µM), usual class: activators; 340,000 compounds, 1.8% hits; AID 624297, 2012; further: nearly all actives have a fitted effect of over 55% in size
#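 Hoechst fluorescence of nuclei (405 nm excitation, 500-530 nm emission) measured by plate-scanning imager after 48 hr compound exposure at 37 C; re-replication scored as increased number of nuclei with elevated intensity.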
# HT1080-NT tox: qHTS for induction of synthetic lethality in tumor cells producing 2HG: qHTS for the HT-1080-NT fibrosarcoma cell line; HT-1080-NT fibrosarcoma viability, CellTiter-Glo ATP luminescence, 48 h; Potency, µM (series often up to 46.1 µM), most hits filed as cytotoxic; 360,000 compounds, 1.6% hits; AID 686970, 2013;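 further: NT is the 2HG producing partner of a matched IDH1 knockdown line; nearly all actives have a fitted effect of over 55% in size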
#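 Toxicity toward the 2HG-producing NT line was scored as %Activity, normalised to DMSO and no-cell wells, from CellTiter-Glo luminescence after 48 hours' treatment.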
# MCF10A rerep: A quantitative high throughput screen for small molecules that induce DNA re-replication in MCF 10a normal breast cells | Potency, µM (series often up to 46.1 µM), usual class: activators | MCF 10A DNA re-replication, Hoechst nuclear intensity, 48 h | 350,000 compounds, 2.9% hits; further: nearly all actives have a fitted effect of over 50% in size
# KB-3-1 tox: qHTS assay for MDR1-selective chemotherapeutics: Primary screen using the parental adenocarcinoma cell KB-3-1 | Potency, µM (series often up to 46.1 µM), hits mostly cytotoxic | KB-3-1 viability, CellTiter-Glo ATP luminescence, 72 h | 400,000 compounds, 1.4% hits; further: nearly all actives have a fitted effect of over 60% in size
#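 Using CellTiter-Glo luminescence, growth of non-resistant KB-3-1 adenocarcinoma cells is assessed 72 h after pin-tool compound addition at 37 °C. Normalized responses across the concentration series yield fitted curves.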
# A number is an active result; i = inactive; ? = inconclusive; nt = no result shown; [ ] = remark or other dose. Shown are actives, neighbours in structure and some others; about 8% of the full set was active somewhere. The call rests on the fitted dose curve; in most records, active means well fitted curve in the direction sought with a large enough effect; inconclusive means small, poorly fitted or top-dose-only effect, or another doubt; inactive means no such curve, though single readings can be large; an effect the other way counts as inactive or inconclusive.
SMILES,KB-V1 MDR tox,HT1080 IDH1KD tx,SW480 rereplic,HT1080-NT tox,MCF10A rerep,KB-3-1 tox
COc1ccc(C2CC(=O)c3cnc(NC(=O)c4ccccc4)nc3C2)c(OC)c1 (configuration not stated),?,i,?,i,21µM,?
O=C(CCc1ccccc1)NNC(=S)NC(=O)c1ccccc1,?,11.2µM,3.66µM,?,3.26µM,i
CCOc1cccc2cc(C(=O)N3CCN(C/C=C/c4ccccc4)CC3)c(=O)oc12,8.2µM,?,i,i,i,i
Cc1ccc(Cc2nnc3n(-c4ccccc4)nc(C(=O)c4ccccc4)n3c2=O)cc1,8.2µM,i,18µM,i,16µM,?
CC(C)(C)c1ccc(S(=O)(=O)NNC(=O)c2cc3ccccc3[nH]2)cc1,i,20.6µM,i,20.6µM,i,i
CCOc1ccc(-c2[nH]ncc2-c2ccc(Cl)cc2)c(O)c1,i,i,?,i,?,i
CCOc1ccc(S(=O)(=O)N2c3ccccc3CC2C)cc1 (configuration not stated),1.46µM,?,1.64µM,3.16µM,?,1.16µM
Cc1c(Br)c([N+](=O)[O-])nn1CCCC(=O)Nc1sc2c(c1C(N)=O)CCC(C)C2 (configuration not stated),8.2µM,i,i,i,i,?
COc1cc(C(=O)OCC#N)ccc1OCc1c(C)noc1C,?,25.9µM,10.3µM,?,4.11µM,?
COc1ccc(-c2csc(NC(C)c3nc4cc(Cl)c(N5CCCCC5)cc4n3CCOCCO)n2)cc1 (configuration not stated),?,?,i,?,i,?
O=C(NCCC(=O)N1CCCCC1)c1ccccc1Cl,i,i,i,i,i,i
CCN(CC)C(=O)CSc1nc2ccccc2c(=O)n1CC1CCCCC1,i,?,i[9.22 µM],?,?,?
O=c1c2ccccc2[nH]c(=S)n1CCCn1ccnc1,i,i,?,i,i,i
CCN(Cc1ccccc1)C(c1cccc(C#N)c1)c1nnnn1C(C)(C)C (configuration not stated),13µM,?,i,i,i,i
COc1ccc(Cn2nnnc2CN2CCC(c3nc4ccccc4s3)CC2)cc1,?,?,i,i[9.24 µM],?,i
Cc1cc(Cl)ccc1OC(C)C(=O)NC(C)C1CCCO1 (configuration not stated),?,i,i,i,i,i
CCN(CC)c1ccc(C=Nc2ccccc2C)c(O)c1,?,i,?,i,i,i
O=C(Nc1ccccc1)c1cccnc1N1CCOCC1,i,i,i,?,i,?
CC1CCc2c(sc3nc(CN4CCOCC4)nc(Sc4ccccc4)c23)C1 (configuration not stated),8.2µM,i,i,i,i,i
Cc1ccc(C(=O)N/N=c2\sc3ccccc3n2C)cc1,i,i,0.65µM,i,?,i
COc1ccc(S(=O)(=O)N2CCOCC2)cc1NC(=O)COc1cccnc1[N+](=O)[O-],i,i,i,i,0.581µM,i
CCC(CO)NCc1ccc2c(c1)n(C)c(=O)n2C (configuration not stated),i,i,i,i,i,i
CSc1ccccc1NC(=O)COc1ccc(Cl)cc1Cl,i,i,?,i,i,?
